In publication PMC12136788:
In all, about 24,000 sequences were measured (“enrichment r”: median about 0.99, highest 2% from about 3.7 on). The sample holds the highest values, similar sequences and a random draw of the others, so the mix is not that of the screen.

T1: UNK ZnF1-3 (human, UniProt Q9C0B0 31-174)
T1 sequence: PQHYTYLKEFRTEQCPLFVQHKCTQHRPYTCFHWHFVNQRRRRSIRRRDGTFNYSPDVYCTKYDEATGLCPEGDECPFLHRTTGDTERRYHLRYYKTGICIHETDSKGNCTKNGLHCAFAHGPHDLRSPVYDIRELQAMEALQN

B1: chr7:140404665:140404666:+_ENSG00000090266_ENST00000247866|hu_hu|hu_hu_hu_mus_False|8_88 (ssRNA)
RNA: GGGAGUUCUACAGUCCGACGAUCUGCUCCUACUCGUCCAGAGAGUUUACACCUUCAGUCCUCGUCAUCAGGAGGGAUUCCCAGUUCUUCAUCUGUCCACUGUGAAGGAUCUGGAUAUGAAAAGUGACCCAGCACCUCAUCCGACAACAGAGGAUUGAGCAUCA
B2: chr18:67804014:67804015:+_ENSMUSG00000024537_ENSMUST00000025418|mus_mus|motif|central (ssRNA)
RNA: GGGAGUUCUACAGUCCGACGAUCGCAAUCAGUAUAGAAAUAACCAAUCUUACACAUGUUCAGUGUAGAAAUAAUCAGAUCGGUUGCAAGCUGGCCAACAUUUCCAACGGAUACUGCUGGCAUCAGGAGUGUAAAGUUCGUUAGCAACAGAGGAUUGAGCAUCA
B3: chr4:140556289:140556290:+_ENSMUSG00000036622_ENSMUST00000037055|mus_mus|mus_mus_mus_hu_False|48_48 (ssRNA)
RNA: GGGAGUUCUACAGUCCGACGAUCGAUGGAGCUCACCAGGCCCCCUUUUGCCGUGCAGAACCCUGUGCGGGUCACCACUGCCAGGACACGGGGUCCCACAUAGGCCCGGGCCUGCAAGAUGAGGGUCCCGCAGAAGAGUGUGUGCAACAGAGGAUUGAGCAUCA
B4: 134094901_134095021_423_5pUTR_ENSG00000151502_ENST00000281187|human|control|control (ssRNA)
RNA: GGGAGUUCUACAGUCCGACGAUCCUCAUCGCACCGCCGGGCCGGGCGGGUCUCGGUAAGGACCGCUCCCUCGCACCGGGGCGCGGGCUGCCCUAGGUAAAGAAGGCCAGAGGGCCCGAUGCGCGAGCGCGCUCGGCCGCCGCGCAACAGAGGAUUGAGCAUCA
B5: chr14:63765801:63765802:-_ENSMUSG00000021273_ENSMUST00000054963|mus_mus|motif|central (ssRNA)
RNA: GGGAGUUCUACAGUCCGACGAUCCUGCUUGGUUUUGCUUGAUGAUGGGUCUGAGUUGGGGAUCCGGUGAUAAAUCUCUUCGGUGUACUGGUAUAUGAUAGCUUUGACGGCAGGCAUGUUGGUGGCAUCCAUCAUGAGGGUGACCAACAGAGGAUUGAGCAUCA
B6: 46153067_46153187_242_5pUTR_ENSG00000159596_ENST00000372025|human|control|control (ssRNA)
RNA: GGGAGUUCUACAGUCCGACGAUCGAUAAAACUGAAGACAUGUAGUAGGAGAUCUCAGGGGCCCACGCCGGCCAGUCCCUCCAAUCCUCCGGAUUCUAGGUAGUCUAGCUUCCUGGUUGCCAGCCAUUACACGGUUUAGCUUUCCAACAGAGGAUUGAGCAUCA
B7: chr7:54825262:54825263:-_ENSG00000132432_ENST00000352861|hu_hu|hu_hu_hu_mus_False|48_58 (ssRNA)
RNA: GGGAGUUCUACAGUCCGACGAUCCUGCCGGCUGGGCUCCACAAACUGCAUUACCUGAUCCAUGUUUGUUGGAUGGCACACCUAAAAUGCCAGGGACCGUAGCUCAGGAGAGAACCGAGCCCAACGGAACCGGAAGCUGGCAACCAACAGAGGAUUGAGCAUCA
B8: chr2:48026839:48026840:+_ENSG00000116062_ENST00000540021|hu_hu|hu_hu_hu_mus_False|1_48 (ssRNA)
RNA: GGGAGUUCUACAGUCCGACGAUCAUAGUGAGCCACUAGCGUCCUAAAUCUGGAACAGUGGCGGUCAUCCGAAAACUGGCCGAUGAAAAACUUUCCCAGUGAAGUGUCCACAAAGCAAACACCAUACACACGAGUGUGGCCAGACAACAGAGGAUUGAGCAUCA
B9: 133975328_133975448_5492_3pUTR_ENSG00000205060_ENST00000378509|human|control|control (ssRNA)
RNA: GGGAGUUCUACAGUCCGACGAUCUCUCCCAUUCCAGCUUGGUACACACUGAACACAUUUGAGGCUUAUGACUGGUUCUUUUACUUACAAAUAUUGUUUAGACACAUUUUCAAAUGUCACACCAAUCAAUAAUAAUAAGGAAUGCAACAGAGGAUUGAGCAUCA
B10: 62642993_62643113_3073_3pUTR_ENSMUSG00000032244_ENSMUST00000034775|mouse|control|control (ssRNA)
RNA: GGGAGUUCUACAGUCCGACGAUCCAUAUGUGUCCUCAUUCCUUUUCAUCUUACACCUAAUUAGGGAGACACCAAUGCCCUAUGGAAAGGCAGUUUCCAAUUUUUAAAGAUACAACACACAAGGACAGGGCUAGAAAAGGACGACAACAGAGGAUUGAGCAUCA
B11: 243667512_243667632_2619_3pUTR_ENSG00000117020_ENST00000366539|human|control|control (ssRNA)
RNA: GGGAGUUCUACAGUCCGACGAUCUUCUCAUCACUAAAAAAUAAAUACUACUGCAAUAUAAACAAAAUCAUAAAAGGACAUUCAAAGUUUCAACAUCUGAGAAAAAGCUAAUUCACGUAGAACUGAAAGUAAAAAAUUAAAUAACAACAGAGGAUUGAGCAUCA
B12: chr5:135513207:135513208:+_ENSG00000113658_ENST00000545279|hu_hu|FALSE|FALSE (ssRNA)
RNA: GGGAGUUCUACAGUCCGACGAUCAAUGUAAGCUCACAGUAUCUGUACUCAAAGUUUCUCUAAAAUUAAAACAAGUCCACUAACAAUAUAAUUGAAAAGAAUACUUCUGCAUUAUGAAACAGAAGAUAUGGGGUUCAGAGGGGACAACAGAGGAUUGAGCAUCA
B13: chr10:115881139:115881140:-_ENSG00000165813_ENST00000369287|hu_hu|FALSE|FALSE (ssRNA)
RNA: GGGAGUUCUACAGUCCGACGAUCAUAAAAAUAUUUUCACCAGGGUAGCAUAUAUAACAACAUUUACAUUAUUAAGGAUUCUAUUUUUUUCUUUUACUGAUAAAUCUUGGUUUAAAUUUGCAUGUAACAAUUUUUAGAAAAUAACAACAGAGGAUUGAGCAUCA
B14: 58873449_58873569_2464_3pUTR_ENSMUSG00000025092_ENSMUST00000066285|mouse|control|control (ssRNA)
RNA: GGGAGUUCUACAGUCCGACGAUCAUCCAAGAUCAUUUUAAAAGACCUCCAAUGAAUGUUUCCCCCACCCUACCCUGCCCCCGGCACAGAGUGGGCGUCCUAAGCCUUCCCUUUCAGAGCCCUCUUCCAAGCAGGCUGCACCCACAACAGAGGAUUGAGCAUCA
B15: 120959283_120959403_3001_3pUTR_ENSG00000154114_ENST00000422003|human|control|control (ssRNA)
RNA: GGGAGUUCUACAGUCCGACGAUCUGAAGAAUUUACAAGUCACCUAAAAAUUUCAUAAAAAAAUUAAAUUUGUAGGAGGGGUAGAAUUAUGUAACAAAGGUCAAAAGGUCAAAUGCAAUCAGAUAAUAACUGCAUUCUUUGAAACAACAGAGGAUUGAGCAUCA
B16: chr11:21040623:21040624:+_ENSMUSG00000020134_ENSMUST00000093290|mus_mus|motif|central (ssRNA)
RNA: GGGAGUUCUACAGUCCGACGAUCAAUGUGCACGGUGCUAGGCUUCACCCCAUUUGCCUUAGGUCUUUUAAACAAAGCAAACCGGCUUUUCCUCCUUCCUCUAUCACCGUUUGGGAGAGAUCCAUUAUAUCCUAAGACAAUGAGCAACAGAGGAUUGAGCAUCA
B17: chr1:109605286:109605287:-_ENSG00000197780_ENST00000461096|hu_mus|hu_hu_hu_mus_True|88_108 (ssRNA)
RNA: GGGAGUUCUACAGUCCGACGAUCAAGAACAAUAACAACAUUCAGUAUACUUAAAUCAUGCAAUUAUCCUUAUUAUAAGCUAAGCAGAAUAAUAAUUUAAUACCGUAAGUGAACUACACACAAAGCCUGAACCGCGAAAAUGGUCAACAGAGGAUUGAGCAUCA
B18: chr8:42881778:42881779:+_ENSG00000168172_ENST00000307602|hu_hu|FALSE|FALSE (ssRNA)
RNA: GGGAGUUCUACAGUCCGACGAUCCUGAAGUUAGGGGCAAUCUGCAGGUUUGUGUUUCAGGAGGCAGGCAAACCAAAGGUAAGAACAUCUUCUGAUUAACUGUAAGAUGGGAUAAUUUUUAUGAAUACAACUUCAGAAAGCAUCCAACAGAGGAUUGAGCAUCA
B19: chr7:75932113:75932114:+_ENSG00000106211_ENST00000248553|hu_hu|hu_hu_hu_mus_False|8_18 (ssRNA)
RNA: GGGAGUUCUACAGUCCGACGAUCCUGCGACCACUCAUCGGGCAACCGGGGCACCCCGAAAGCUUGAUCGAAGAGGCGGCUGUGUGCAGGGUACCAGUCCCGGAAUGGUUCCCAGCUGCCCCGCAGGAGCGAGAAGGAGGGCACCAACAGAGGAUUGAGCAUCA
B20: 171752885_171753005_485_CDS_ENSG00000010165_ENST00000361735|human|control|control (ssRNA)
RNA: GGGAGUUCUACAGUCCGACGAUCGGUGGCAUUACAUUCCUUCAUUUGCUUGAUGACAACCUCACUGAUGUCGAUGUUCACUAUAUCCCGAUAGCCCACAUCAUACAGUUGCUCACUCAGUUCUGAGUUGCCACACCCAAUCACCAACAGAGGAUUGAGCAUCA
B21: 59346998_59352246_650_CDS_ENSG00000215114_ENST00000399598|human|control|control (ssRNA)
RNA: GGGAGUUCUACAGUCCGACGAUCAUCCAAAUUCACUUGGCCACCAUGAACAAGGCGCUGAAGCUCCAGGGGAAUCUCUCCUCUCUUAACAGACUCCAGAAAUUGAGCAUUUGUUGGUUCAUUGUAAGGUCUCAAUUCUCCAUCCAACAGAGGAUUGAGCAUCA
B22: 244175_244709_261_3pUTR_ENSG00000185627_ENST00000382671|human|control|control (ssRNA)
RNA: GGGAGUUCUACAGUCCGACGAUCUUACACAGGAUCACUGCCUCAUCACUACUUUUCACCUUCUCACGAGUCUUUUCCAGAAAAGUAAGAGCCACAUUAGGAUCAGUCAUCUGUCUAACUACAUGAAGAAUGAUUUCCACGAGGCAACAGAGGAUUGAGCAUCA

The binders below were run against T1, UNK ZnF1-3 (assay: nsRBNS (natural sequence RNA bind-n-seq); RBNS binding buffer (assumed for nsRBNS): 25 mM Tris pH 7.5, 150 mM KCl, 3 mM MgCl2, 0.01% Triton X-100, 500 ug/ml BSA, 20 U/ml SUPERase-In, 4 C; UNK is unkempt and MSI1 is Musashi-1; names of the RNAs are library labels; protein concentration not given here; high values mean tight binding).

Binder	binding signal [enrichment R]
B1	1.36
B2	0.794
B3	0.98
B4	0.289
B5	1.69
B6	0.934
B7	1.16
B8	1.03
B9	1.3
B10	1.66
B11	5.18
B12	1.67
B13	3.75
B14	5.4
B15	4.1
B16	0.75
B17	0.813
B18	3.56
B19	1.07
B20	0.654
B21	1.23
B22	1.47
